Screens deposited in PubChem by National Center for Advancing Translational Sciences (NCATS).
LASV entry inh: Lassa virus entry inhibition | Lassa virus pseudotype entry inhibition, cell reporter | Potency, µM (highest dose often 37.9 µM), most hits filed as inhibitors | hit rate 1.2% among 300,000; calls by dose curve; tested in HEK293 cells; further: nearly all actives have a fitted effect of over 50% in size
FMDV antiviral: foot and mouth disease virus antiviral activity. FMDV antiviral cell-based qHTS. Potency, µM (highest dose often 57.9 µM), usual class: inhibitors. hit rate 1.2% among 410,000; calls by dose curve; tested in HEK293T cells; further: read-out not given here; nearly all actives have a fitted effect of over 45% in size
Marburg entry inh: Marburg virus entry inhibition | Marburg virus pseudotyped entry inhibition, cell reporter | Potency, µM (top dose mostly 37.8 µM), actives largely listed as inhibitors | hit rate 1.8% among 300,000 | AID 540276; calls by dose curve; tested in HEK293 cells
Vaccinia mCherry: vaccinia inhibition (mCherry reporter) | Vaccinia virus mCherry reporter infection, fluorescence | Potency, µM (doses to about 36.5 µM), usual class: inhibitors | hit rate 0.63% among 310,000; calls by dose curve; tested in A549 cells; further: nearly all actives have a fitted effect of over 35% in size
VACV Venus inh: vaccinia inhibition (Venus reporter) | hit rate 0.46% among 330,000 | Potency, µM (top dose mostly 36.5 µM), usual class: inhibitors | Vaccinia virus Venus reporter expression, fluorescence; calls by dose curve; tested in A549 cells; further: nearly all actives have a fitted effect of over 30% in size
A number is an active result. Only some compounds are listed: those with a hit (about 3.2% of all), similar ones and a draw of the others.

`COc1ccccc1-c1nc(-c2ccc(C)nc2OC)no1` gave LASV entry inh inactive, FMDV antiviral inactive, Marburg entry inh inactive, Vaccinia mCherry inactive and VACV Venus inh inactive.
`CCc1ccc2c(CN3CCN(S(=O)(=O)c4ccccc4F)CC3)cc(=O)oc2c1` gave LASV entry inh inconclusive, FMDV antiviral inconclusive, Marburg entry inh 11.2µM, Vaccinia mCherry inactive and VACV Venus inh inactive.
`c1csc(CNc2nc(-c3cccs3)nc3ccccc23)c1` gave LASV entry inh inactive, FMDV antiviral inactive, Marburg entry inh inactive, Vaccinia mCherry inactive and VACV Venus inh inactive.
COC(=O)C[C@H]1c2ccccc2[C@@H]2C(=C[C@@H](C)[C@H]3C(=O)N(c4ccccc4)C(=O)[C@H]32)N1C(=O)OC was read as Marburg entry inh inactive.
`CC1=Nc2ccccc2/C1=C/c1c(O)[nH]c(=O)[nH]c1=O` gave FMDV antiviral inactive.
Screening Cc1ccc(S(=O)(=O)N2CCN(C(=O)C3CCN(c4ncnc5sc(C)c(C)c45)CC3)CC2)c(C)c1 returned FMDV antiviral 20µM.
For COc1ccc(N(C(=O)c2snc(C(N)=O)c2N)C(C(=O)NC2CCCC2)c2cccs2)cc1OC (configuration not stated) the results were LASV entry inh inconclusive, FMDV antiviral inactive, Marburg entry inh inactive, Vaccinia mCherry inactive and VACV Venus inh inactive.
Oc1ccc(C=NNC(=S)Nc2cccnc2)nc1 was read as LASV entry inh 10µM, FMDV antiviral inactive, Marburg entry inh inconclusive, Vaccinia mCherry inactive and VACV Venus inh inactive.
Screening CCOC(=O)[C@H](c1ccccc1)N1CCN(c2ccc(OC)cc2)CC1 returned Marburg entry inh inactive.
Screening Cc1ccc2nc(N3CCCCCC3)c(CN(CC3CCCO3)C(=O)c3cncs3)cc2c1 (configuration not stated) returned FMDV antiviral inactive, Vaccinia mCherry inactive and VACV Venus inh inactive.
Cc1cc2c(cc1C)N[C@]1(C[C@H]3CCCC(=O)N4CC[C@@H](C1)[C@@H]34)C(=NC1CCCCC1)N2 was read as Vaccinia mCherry inactive and VACV Venus inh inactive.
Screening Cc1ccc2c(c1)c(N=NC(N)=S)c(O)n2Cc1ccccc1 returned LASV entry inh inactive, FMDV antiviral inactive, Marburg entry inh inconclusive, Vaccinia mCherry 0.891µM and VACV Venus inh 1µM.
Screening Cc1cn([C@H]2C[C@H](O)[C@@H](CCC(=O)NCC(c3ccccc3)c3ccccc3)O2)c(=O)[nH]c1=O returned FMDV antiviral inactive, Vaccinia mCherry inactive and VACV Venus inh inactive.
For O=[N+]([O-])c1cccc(/C=C/c2ccccc2)c1 the results were Vaccinia mCherry inactive and VACV Venus inh inactive.
Cc1cccc2cc(CN(Cc3cccs3)Cc3nnnn3Cc3ccccc3)c(=O)[nH]c12 was read as LASV entry inh inconclusive, Marburg entry inh 16µM, Vaccinia mCherry inactive and VACV Venus inh inconclusive.
COc1ccc(OC)c2sc(NC(=O)c3ccc(Cl)s3)nc12 was read as FMDV antiviral inactive, Vaccinia mCherry inactive and VACV Venus inh inconclusive.
For CC(=O)N(Cc1ccc(F)cc1)c1cccc(C)c1C the results were LASV entry inh inactive, FMDV antiviral inactive, Marburg entry inh inactive, Vaccinia mCherry inactive and VACV Venus inh inactive.
Screening Cc1nnc(NC(=O)c2nc(S(=O)(=O)Cc3ccccc3)ncc2Cl)s1 returned LASV entry inh inconclusive, FMDV antiviral 5.62µM, Marburg entry inh inconclusive, Vaccinia mCherry inactive and VACV Venus inh inactive.
CCn1c(C)nc2cc(NS(=O)(=O)c3ccccc3)cc(C(=O)N3C[C@@H](C)O[C@@H](C)C3)c21 was read as FMDV antiviral inactive, Vaccinia mCherry inactive and VACV Venus inh inactive.
Screening O=[N+]([O-])c1nn(-c2ccc3c(c2)OCCO3)n(O)c1=Nc1ccccc1 returned LASV entry inh 7.08µM, FMDV antiviral 7.94µM, Marburg entry inh 1.46µM, Vaccinia mCherry inactive and VACV Venus inh inactive.
For Cc1ccc2c(c1)/C(=C/c1ccccc1F)C(=O)N2 the results were FMDV antiviral inactive, Vaccinia mCherry inactive and VACV Venus inh inactive.
`CCN(CC)c1ccc(C(=O)n2cnc3ccccc32)cc1` gave LASV entry inh inconclusive, FMDV antiviral inactive, Marburg entry inh inconclusive, Vaccinia mCherry 14µM and VACV Venus inh inconclusive.
`COc1ccc2c(c1)c1c(c(=O)n(-c3ccccc3C)c(=O)n1Cc1c(F)cccc1Cl)n2C` gave LASV entry inh inactive, FMDV antiviral inactive, Vaccinia mCherry inactive and VACV Venus inh inactive.
Screening CCN1CC2=C(OC(N)=C(C#N)C2c2cccs2)/C(=C/c2cccs2)C1 (configuration not stated) returned LASV entry inh inconclusive, FMDV antiviral 28.2µM, Marburg entry inh inconclusive, Vaccinia mCherry inactive and VACV Venus inh inactive.
CC(C)CCn1c(Sc2nc3ccccc3s2)nc2c1c(=O)[nH]c(=O)n2C was read as LASV entry inh inconclusive, FMDV antiviral 32µM and Marburg entry inh inconclusive.
Screening Cc1cccc(C(=O)Nc2cc(S(=O)(=O)N3CCOCC3)ccc2N2CCCC2)c1 returned LASV entry inh inactive, FMDV antiviral inactive, Marburg entry inh inactive, Vaccinia mCherry inactive and VACV Venus inh inactive.
CN(C)CCCN(C(=O)c1ccc2c(c1)CCCC2)c1nc2ccc(F)cc2s1 was read as LASV entry inh 16µM, FMDV antiviral inactive, Marburg entry inh inconclusive, Vaccinia mCherry inconclusive and VACV Venus inh inconclusive.
`COc1ccc(C(=O)COc2ccccc2C(=O)Nc2ccccc2)cc1` gave FMDV antiviral inactive.
Screening COc1ccc(-c2nc3ccccc3[nH]2)cc1 returned LASV entry inh inconclusive, Marburg entry inh 7.3µM, Vaccinia mCherry inactive and VACV Venus inh inactive.
`COCCNC(=O)C(=O)NCC1OCCN1S(=O)(=O)c1cc(F)ccc1F` (configuration not stated) gave LASV entry inh inactive, FMDV antiviral inactive, Marburg entry inh inactive, Vaccinia mCherry inactive and VACV Venus inh inactive.
`COc1ccc2c(c1)-c1nc(-n3ncc(C(=O)NC[C@@H]4CCCN5CCCC[C@H]45)c3C)ncc1CC2` gave FMDV antiviral inactive, Vaccinia mCherry 13µM and VACV Venus inh inconclusive.
`Cc1cccn2c(=O)c(C=O)c(Cl)nc12` gave LASV entry inh inconclusive, FMDV antiviral 32µM, Marburg entry inh inconclusive, Vaccinia mCherry inactive and VACV Venus inh inactive.
`CC(C)(O)/C=C/C(=O)C(C)(O)C1C(O)CC2(C)C3CC=C4C(C=C(O)C(=O)C4(C)C)C3(C)C(=O)CC12C` (configuration not stated) gave LASV entry inh 0.32µM, FMDV antiviral inactive, Marburg entry inh 0.11µM, Vaccinia mCherry 7.9µM and VACV Venus inh 28µM.
`C[C@@H]1CC[C@H]2C(=O)N(Cc3ccccc3)C[C@H](O)CN2[C@H]1c1ccc(Br)cc1` gave Marburg entry inh inactive.
`CC(C)C[C@H](NC(=O)c1nc[nH]c1C(=O)N[C@@H](CC(C)C)C(=O)OC(C)(C)C)C(=O)OC(C)(C)C` gave FMDV antiviral 40µM, Vaccinia mCherry inconclusive and VACV Venus inh 10µM.
COc1ccc(-c2nc3ccc(C)cn3c2NCc2ccccc2)cc1SC1CCCCC1 was read as FMDV antiviral 20µM, Vaccinia mCherry inactive and VACV Venus inh inconclusive.
Screening O=C(NC1CCCCC1)c1cnn2c1NC(=C1CC1)C=C2C(F)F returned Vaccinia mCherry inactive and VACV Venus inh inconclusive.
C=CC1=C2C=C(C3CC3)N(C3CCCCC3)C=C2C(=O)C(C)(OC(=O)c2ccco2)C1=O (configuration not stated) was read as Marburg entry inh inactive.
